The source of these data is PubChem BioAssay (NCI).

Assay [1] can be described thus: NCI Yeast Anticancer Drug Screen. Data for the rad50 strain (AID 155).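 Also: 0% = growth of vehicle-only cultures of the same strain.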 The following applies: S. cerevisiae rad50 strain growth inhibition, stronger effect = higher value. The method in brief:
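DNA repair mutant yeast, compound exposure, growth read-out; inhibition is taken relative to vehicle.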

The nature of assay [2]: NCI Yeast Anticancer Drug Screen. Data for the mec2-1 strain (AID 157). As to conditions: S. cerevisiae mec2-1 strain, stronger effect = higher value. In a few lines:
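mec2-1 yeast strain, carrying an alteration in DNA damage repair or cell cycle control, was exposed to compounds; growth inhibition was measured relative to vehicle-treated controls.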

Assay [3] is described as follows: NCI Yeast Anticancer Drug Screen. Data for the sgs1 mgt1 strain (AID 161).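 Also: 0% = growth of cultures given vehicle only.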 The following applies: S. cerevisiae sgs1 mgt1 strain, stronger effect = higher value. The method in brief: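 Compounds are added to genetically altered yeast, and growth is compared with cultures given vehicle alone to give percent inhibition.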
Assay [4] is described as follows: NCI Yeast Anticancer Drug Screen. Data for the cln2 rad14 strain (AID 165).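 Also: 0% = growth equal to vehicle treated cultures.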 The following applies: S. cerevisiae cln2 rad14 strain, stronger effect = higher value. In a few lines:
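Yeast carrying cln2 and rad14 alterations (cell cycle control and DNA damage repair) were exposed to compounds. Growth inhibition was measured against vehicle-treated controls.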

Assay [5] in a line: NCI Yeast Anticancer Drug Screen. Data for the bub3 strain (AID 167). As to conditions: S. cerevisiae bub3 mutant strain, stronger effect = higher value. In a few lines:
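In this screen, a yeast mutant lacking normal mitotic checkpoint function is challenged with compound. Relative growth versus vehicle gives the inhibition value.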

Assay [6] in a line: NCI Yeast Anticancer Drug Screen. Data for the mlh1 rad18 strain (AID 175). The following applies: S. cerevisiae mlh1 rad18 strain growth inhibition, stronger effect = higher value. In a few lines:
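Growth inhibition of the yeast strain was measured after compound exposure and expressed relative to vehicle-treated controls. The strain carries defined defects in DNA damage repair.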

Setting [7] is: at 5.0 µM (retest, dose inferred, filed as 0.5).
[8] abbreviates: at 50.0 µM (retest, dose inferred, filed as 5.0).

This is part of a sample that, as a whole, favours compounds with a hit. Of some 79,000 tested, about 15% had one in any assay. Unmarked numbers belong to inactive results. Active and inactive are the calls of the source. Rule as the data show it: active = growth inhibition above about 70%; inactive = the rest.

With `CCCCCCCCS(=O)(=O)Nc1ccccc1`, the growth inhibition is 11% in assay [1] (setting [7]); 98% (active) in assay [1] (setting [8]); 99.3% (active) in assay [1] (at 50.0 µM); 0% in assay [2] (setting [7]); 99% (active) in assay [2] (setting [8]); 99.2% (active) in assay [2] (at 50.0 µM). Moreover, the growth inhibition in assay [3] (setting [7]) was 6%; in assay [3] (setting [8]) it was 99% (active); in assay [3] (at 50.0 µM) it was 99.3% (active); in assay [4] (setting [7]), 4%; in assay [4] (setting [8]) it was 99% (active); in assay [4] (at 50.0 µM), 99.4% (active). Moreover, the growth inhibition in assay [5] (setting [7]) was 4%; in assay [5] (setting [8]), 99% (active); in assay [5] (at 50.0 µM) it was 99.1% (active); in assay [6] (setting [7]) it was -5%; in assay [6] (setting [8]) it was 61%; in assay [6] (at 50.0 µM), 99.1% (active).
For `CC(C)C1=C(O)c2ccccc2C(=O)C1=O`, the growth inhibition in assay [1] (setting [7]) was -9%; in assay [1] (setting [8]), 97% (active); in assay [1] (at 50.0 µM), 86.8% (active); in assay [2] (setting [7]) it was 13%; in assay [2] (setting [8]), 94% (active); in assay [2] (at 50.0 µM), 78.7% (active). Moreover, the growth inhibition in assay [3] (setting [7]) was 38%; in assay [3] (setting [8]), 97% (active); in assay [3] (at 50.0 µM), 90.5% (active); in assay [4] (setting [7]), -21%; in assay [4] (setting [8]), 86% (active); in assay [4] (at 50.0 µM) it was 62.6%. Also, the growth inhibition is 11% in assay [5] (setting [7]); 97% (active) in assay [5] (setting [8]); 84.3% (active) in assay [5] (at 50.0 µM); 18% in assay [6] (setting [7]); 98% (active) in assay [6] (setting [8]); 90.2% (active) in assay [6] (at 50.0 µM).
`O=C(Cc1nc2ccc(Cl)cc2nc1CC(=O)c1ccccc1)c1ccccc1`: the growth inhibition in assay [1] (setting [7]) is 10%; in assay [1] (setting [8]) it was 96% (active); in assay [1] (at 50.0 µM), 95.2% (active); in assay [2] (setting [7]), 2%; in assay [2] (setting [8]) it was 93% (active); in assay [2] (at 50.0 µM) it was 85.5% (active). Further, the growth inhibition in assay [3] (setting [7]) is -2%; in assay [3] (setting [8]), 94% (active); in assay [3] (at 50.0 µM), 61.7%; in assay [4] (setting [7]), -5%; in assay [4] (setting [8]) it was 92% (active); in assay [4] (at 50.0 µM), 67.3%. Further, the growth inhibition in assay [5] (setting [7]) is -1%; in assay [5] (setting [8]) it was 97% (active); in assay [5] (at 50.0 µM), 77.5% (active); in assay [6] (setting [7]) it was 7%; in assay [6] (setting [8]), 96% (active); in assay [6] (at 50.0 µM) it was 96.3% (active).
`CN[C@@H](Cc1cccc2ccccc12)C(=O)N[C@@H](CC(C)C)B(O)O`: the growth inhibition in assay [1] (setting [7]) is 34%; in assay [1] (setting [8]), 51%; in assay [1] (at 50.0 µM), 27.1%; in assay [2] (setting [7]), 37%; in assay [2] (setting [8]), 40%; in assay [2] (at 50.0 µM), 12.1%. Further, the growth inhibition in assay [3] (setting [7]) was 16%; in assay [3] (setting [8]), 18%; in assay [3] (at 50.0 µM), 3.85%; in assay [4] (setting [7]) it was 53%; in assay [4] (setting [8]), 54%; in assay [4] (at 50.0 µM), 59.4%. The growth inhibition was 25% in assay [5] (setting [7]); 16% in assay [5] (setting [8]); 36.5% in assay [5] (at 50.0 µM); 33% in assay [6] (setting [7]); 60% in assay [6] (setting [8]); 16.4% in assay [6] (at 50.0 µM).
On to `Cc1c(Cl)c(S(N)(=O)=O)cc2c1NC=NS2(=O)=O`, for which the growth inhibition in assay [1] (setting [7]) is 10%; in assay [1] (setting [8]), -10%; in assay [1] (at 50.0 µM), 7.45%; in assay [2] (setting [7]), -1%; in assay [2] (setting [8]), 2%; in assay [2] (at 50.0 µM), -22.8%. For the same molecule, the growth inhibition in assay [3] (setting [7]) was -2%; in assay [3] (setting [8]), -14%; in assay [3] (at 50.0 µM) it was -26.1%; in assay [4] (setting [7]), 7%; in assay [4] (setting [8]) it was 9%; in assay [4] (at 50.0 µM), 22.4%. Besides, the growth inhibition is -13% in assay [5] (setting [7]); -3% in assay [5] (setting [8]); -20.4% in assay [5] (at 50.0 µM); -3% in assay [6] (setting [7]); 10% in assay [6] (setting [8]); -16.6% in assay [6] (at 50.0 µM).
For `Clc1ccc(C2NC(c3ccccc3)c3c(ccc4ccccc34)O2)cc1` (stereo not given), the growth inhibition in assay [1] (setting [7]) was -4%; in assay [1] (setting [8]), 26%; in assay [1] (at 50.0 µM), 70.5% (active); in assay [2] (setting [7]), 7%; in assay [2] (setting [8]) it was 19%; in assay [2] (at 50.0 µM), 66.2%. For the same molecule, the growth inhibition was 2% in assay [3] (setting [7]); 39% in assay [3] (setting [8]); 27.1% in assay [3] (at 50.0 µM); 1% in assay [4] (setting [7]); 15% in assay [4] (setting [8]); 81.2% (active) in assay [4] (at 50.0 µM). Besides, the growth inhibition in assay [5] (setting [7]) was 3%; in assay [5] (setting [8]), 7%; in assay [5] (at 50.0 µM), 58.6%; in assay [6] (setting [7]), 27%; in assay [6] (setting [8]), 53%; in assay [6] (at 50.0 µM), 77.7% (active).
For the molecule `CC(=O)Nc1cccc(Oc2ccc(Br)cc2[N+](=O)[O-])c1`, the growth inhibition in assay [1] (setting [7]) is -3%; in assay [1] (setting [8]), 66%; in assay [1] (at 50.0 µM), 58.5%; in assay [2] (setting [7]), 1%; in assay [2] (setting [8]) it was 78% (active); in assay [2] (at 50.0 µM), 10%. Moreover, the growth inhibition in assay [3] (setting [7]) was 9%; in assay [3] (setting [8]), 94% (active); in assay [3] (at 50.0 µM), 83.1% (active); in assay [4] (setting [7]), 0%; in assay [4] (setting [8]), 47%; in assay [4] (at 50.0 µM) it was 24.7%. Also, the growth inhibition is -1% in assay [5] (setting [7]); 63% in assay [5] (setting [8]); 42.6% in assay [5] (at 50.0 µM); 20% in assay [6] (setting [7]); 89% (active) in assay [6] (setting [8]); 70.5% (active) in assay [6] (at 50.0 µM).
On to `O=C(CC(O)(c1ccccc1)c1ccc(Cl)cc1)NC(=O)c1ccccc1O` (stereo not given), for which the growth inhibition in assay [1] (setting [7]) was 45%; in assay [1] (setting [8]), 93% (active); in assay [1] (at 50.0 µM), 85% (active); in assay [2] (setting [7]) it was 40%; in assay [2] (setting [8]) it was 98% (active); in assay [2] (at 50.0 µM), 89% (active). Further, the growth inhibition was 48% in assay [3] (setting [7]); 97% (active) in assay [3] (setting [8]); 91.6% (active) in assay [3] (at 50.0 µM); 42% in assay [4] (setting [7]); 99% (active) in assay [4] (setting [8]); 89% (active) in assay [4] (at 50.0 µM). For the same molecule, the growth inhibition in assay [5] (setting [7]) is 50%; in assay [5] (setting [8]), 99% (active); in assay [5] (at 50.0 µM), 86.8% (active); in assay [6] (setting [7]) it was 53%; in assay [6] (setting [8]), 97% (active); in assay [6] (at 50.0 µM), 86.8% (active).
Turning to `CCCCCCCCCCCCCCCCCCOS(=O)(=O)O` (tested in a mixture with another compound), the growth inhibition in assay [1] (setting [7]) is 1%; in assay [1] (setting [8]), 63%; in assay [1] (at 50.0 µM), 56.4%; in assay [2] (setting [7]) it was -35%; in assay [2] (setting [8]) it was 76% (active); in assay [2] (at 50.0 µM), 56.6%. Also, the growth inhibition in assay [3] (setting [7]) is -12%; in assay [3] (setting [8]), 60%; in assay [3] (at 50.0 µM), 68.7%; in assay [4] (setting [7]), -30%; in assay [4] (setting [8]) it was 49%; in assay [4] (at 50.0 µM), 42.5%. Further, the growth inhibition was -31% in assay [5] (setting [7]); 77% (active) in assay [5] (setting [8]); 67.5% in assay [5] (at 50.0 µM); -27% in assay [6] (setting [7]); 80% (active) in assay [6] (setting [8]); 57.5% in assay [6] (at 50.0 µM).
Take `CC1(c2ccc(S(=O)(=O)c3ccccc3)cc2)OC(=O)C=CC1=O` (stereo not given): the growth inhibition in assay [1] (setting [7]) is 82% (active); in assay [1] (setting [8]), 100% (active); in assay [1] (at 50.0 µM), 99.2% (active); in assay [2] (setting [7]) it was 92% (active); in assay [2] (setting [8]), 99% (active); in assay [2] (at 50.0 µM), 99.5% (active). The growth inhibition in assay [3] (setting [7]) is 94% (active); in assay [3] (setting [8]), 99% (active); in assay [3] (at 50.0 µM) it was 99.5% (active); in assay [4] (setting [7]) it was 44%; in assay [4] (setting [8]), 98% (active); in assay [4] (at 50.0 µM) it was 99.2% (active). Also, the growth inhibition is 94% (active) in assay [5] (setting [7]); 99% (active) in assay [5] (setting [8]); 99.5% (active) in assay [5] (at 50.0 µM); 97% (active) in assay [6] (setting [7]); 99% (active) in assay [6] (setting [8]); 99.5% (active) in assay [6] (at 50.0 µM).
